# Screens (PubChem)
# Pf apPOL block = Pf-apPOL DNA polymerase inhibition; inhibition, % at 10 µM; 0.25% of 210,000 active; Recombinant Pf-apPOL, molecular beacon fluorescence, 1.5 h; AID 1794808
# mHTT CaM bind = inhibitors of human mutant huntingtin-calmodulin interaction | P42858 | AlphaScreen His-mHTT/GST-CaM binding, luminescence | inhibition, % at 15 µM | 3.6% of 190,000 active;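 note: 0% = both proteins with DMSO and 100% = one protein alone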
# Target sequence (P42858 whole entry, looked up, stated change not applied): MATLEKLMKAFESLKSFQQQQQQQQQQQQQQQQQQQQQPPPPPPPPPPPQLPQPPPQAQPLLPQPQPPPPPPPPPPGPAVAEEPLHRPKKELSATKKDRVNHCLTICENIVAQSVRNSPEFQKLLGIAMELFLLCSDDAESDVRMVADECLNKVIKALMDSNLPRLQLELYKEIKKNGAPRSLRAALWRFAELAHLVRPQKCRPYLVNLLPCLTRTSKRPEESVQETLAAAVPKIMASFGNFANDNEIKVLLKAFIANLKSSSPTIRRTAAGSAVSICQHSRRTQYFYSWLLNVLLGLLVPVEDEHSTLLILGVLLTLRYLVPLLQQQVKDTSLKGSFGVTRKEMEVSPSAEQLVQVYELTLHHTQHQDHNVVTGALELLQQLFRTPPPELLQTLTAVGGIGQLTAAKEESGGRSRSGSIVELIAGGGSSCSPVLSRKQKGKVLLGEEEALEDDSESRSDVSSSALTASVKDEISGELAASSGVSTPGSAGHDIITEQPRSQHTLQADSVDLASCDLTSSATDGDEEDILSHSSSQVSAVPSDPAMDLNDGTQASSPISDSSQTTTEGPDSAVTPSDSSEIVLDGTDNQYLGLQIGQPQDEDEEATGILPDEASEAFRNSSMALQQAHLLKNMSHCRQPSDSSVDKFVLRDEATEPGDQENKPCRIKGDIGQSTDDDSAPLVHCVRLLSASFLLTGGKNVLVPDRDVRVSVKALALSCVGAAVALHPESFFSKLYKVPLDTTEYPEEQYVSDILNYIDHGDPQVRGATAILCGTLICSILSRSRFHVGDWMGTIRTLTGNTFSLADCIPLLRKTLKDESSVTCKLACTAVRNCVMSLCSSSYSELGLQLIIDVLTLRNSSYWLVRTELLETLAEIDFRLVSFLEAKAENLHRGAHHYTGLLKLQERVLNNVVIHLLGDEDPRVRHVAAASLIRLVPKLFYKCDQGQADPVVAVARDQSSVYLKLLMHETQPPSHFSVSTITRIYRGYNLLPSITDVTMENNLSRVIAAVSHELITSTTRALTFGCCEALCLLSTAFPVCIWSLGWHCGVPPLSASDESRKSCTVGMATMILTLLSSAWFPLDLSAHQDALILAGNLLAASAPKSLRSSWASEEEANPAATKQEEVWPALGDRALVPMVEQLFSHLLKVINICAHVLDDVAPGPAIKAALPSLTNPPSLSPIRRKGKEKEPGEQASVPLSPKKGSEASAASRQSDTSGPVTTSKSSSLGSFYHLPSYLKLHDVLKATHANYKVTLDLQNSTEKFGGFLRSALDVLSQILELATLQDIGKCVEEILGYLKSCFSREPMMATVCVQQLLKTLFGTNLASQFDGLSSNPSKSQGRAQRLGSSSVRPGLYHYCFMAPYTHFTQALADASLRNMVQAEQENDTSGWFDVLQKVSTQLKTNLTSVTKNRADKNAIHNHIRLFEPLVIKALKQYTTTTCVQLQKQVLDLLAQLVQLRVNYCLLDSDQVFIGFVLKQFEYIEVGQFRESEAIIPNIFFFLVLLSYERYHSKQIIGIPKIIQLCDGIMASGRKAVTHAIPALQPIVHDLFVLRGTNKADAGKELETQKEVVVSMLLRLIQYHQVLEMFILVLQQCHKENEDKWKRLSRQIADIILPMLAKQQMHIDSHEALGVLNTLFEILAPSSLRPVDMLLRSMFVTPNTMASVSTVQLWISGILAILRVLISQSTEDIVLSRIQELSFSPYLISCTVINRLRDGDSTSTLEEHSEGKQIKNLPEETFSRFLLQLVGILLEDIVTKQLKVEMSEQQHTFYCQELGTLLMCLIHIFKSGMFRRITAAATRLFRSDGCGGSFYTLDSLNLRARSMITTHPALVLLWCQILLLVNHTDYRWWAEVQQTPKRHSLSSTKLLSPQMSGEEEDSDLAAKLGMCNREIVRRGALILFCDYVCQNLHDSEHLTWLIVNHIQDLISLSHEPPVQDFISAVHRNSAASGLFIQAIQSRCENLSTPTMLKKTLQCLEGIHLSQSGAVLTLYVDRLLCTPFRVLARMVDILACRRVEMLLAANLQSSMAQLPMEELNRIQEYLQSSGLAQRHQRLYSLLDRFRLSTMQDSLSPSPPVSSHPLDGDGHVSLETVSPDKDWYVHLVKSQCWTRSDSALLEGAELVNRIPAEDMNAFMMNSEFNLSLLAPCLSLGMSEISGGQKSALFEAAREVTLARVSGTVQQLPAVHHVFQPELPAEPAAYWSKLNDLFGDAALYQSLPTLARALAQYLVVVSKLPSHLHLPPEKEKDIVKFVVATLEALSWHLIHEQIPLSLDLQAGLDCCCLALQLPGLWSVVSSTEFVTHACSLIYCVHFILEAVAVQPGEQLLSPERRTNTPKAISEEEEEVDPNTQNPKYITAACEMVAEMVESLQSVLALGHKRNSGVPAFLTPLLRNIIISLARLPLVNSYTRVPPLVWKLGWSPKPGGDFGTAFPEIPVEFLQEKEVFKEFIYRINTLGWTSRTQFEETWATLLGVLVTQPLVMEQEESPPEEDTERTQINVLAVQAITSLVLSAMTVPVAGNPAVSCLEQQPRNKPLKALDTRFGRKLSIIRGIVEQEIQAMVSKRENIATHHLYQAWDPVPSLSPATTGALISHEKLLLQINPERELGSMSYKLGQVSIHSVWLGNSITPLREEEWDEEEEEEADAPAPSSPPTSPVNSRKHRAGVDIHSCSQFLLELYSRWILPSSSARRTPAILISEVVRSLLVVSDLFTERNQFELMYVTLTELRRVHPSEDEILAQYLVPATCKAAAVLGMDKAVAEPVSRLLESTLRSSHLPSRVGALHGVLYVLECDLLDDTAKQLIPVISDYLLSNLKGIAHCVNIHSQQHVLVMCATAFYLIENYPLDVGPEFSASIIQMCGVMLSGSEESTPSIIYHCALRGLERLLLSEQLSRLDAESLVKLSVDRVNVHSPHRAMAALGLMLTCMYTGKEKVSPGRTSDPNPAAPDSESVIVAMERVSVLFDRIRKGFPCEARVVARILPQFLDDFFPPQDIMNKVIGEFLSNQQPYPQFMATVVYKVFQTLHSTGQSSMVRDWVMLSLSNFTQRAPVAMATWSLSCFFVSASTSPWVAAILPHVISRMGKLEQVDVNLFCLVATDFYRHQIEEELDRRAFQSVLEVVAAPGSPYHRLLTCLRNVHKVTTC
# * = called active by the depositor; . = no result given; ! = not confirmed by another sample. A selection: hits, their analogues and other compounds. The true share with any hit is near 3.6%. Cut-off read from the data, not from the text of the source: active = inhibition above about 50%; inactive = the rest.
SMILES,Pf apPOL block,mHTT CaM bind
COc1ccccc1NC(=O)N1CCc2nc(-c3ccccc3)ncc2C1,-3,6
CC1(C)COc2ccc([N+](=O)[O-])cc2NC1=O,4,-10
Cc1ccc(NC(=O)N2CCCC(C)(C(=O)NCc3ccccc3)C2)cc1F (stereo unspecified),-2,-7
O=C(c1cccnc1)N1CCc2cc(-c3ccno3)ccc21,-4,8
COc1cccc(NC(=O)c2ccccc2Cl)c1,3,-11
COc1cc(C2C(C#N)=C(N)Oc3n[nH]c(-c4ccc(Br)cc4)c32)cc(OC)c1O (stereo unspecified),-8,87*
O=S1(=O)CCOCCN1Cc1ccc(Cl)cc1,-5,-4
CCOC(=O)c1ccccc1NC(=O)N1CCC2(CC1)Nc1cc(F)ccc1-n1cccc12,-3,50*
Cc1ccc(-n2nc(C)c3sc(N4CCCC(C(=O)NCc5ccco5)C4)nc32)cc1 (stereo unspecified),-11,13
CC(C)CSC1=NSC2=NC(=O)/C(=C\c3ccc([N+](=O)[O-])o3)C(=N)N12,-3,79*
CC1(C(=O)NCc2ccccc2)CCC(=O)N1Cc1ccccc1F (stereo unspecified),-1,-5
Cc1ccc(-c2ncccc2O)cc1,-7,1
Cc1cccc(CNC(=O)CCC(=O)N2CC3CCCN3c3ccccc32)c1 (stereo unspecified),-7,41
COc1ccc(C2C=C(c3ccc(C)cc3)Nc3ncnn32)cc1OC (stereo unspecified),0,20
CC(=O)N1CCCC(c2ccnc(Nc3ccc(F)cc3)n2)C1 (stereo unspecified),-8,15
O=C1NC(=Nc2cccc(Cl)c2Cl)S/C1=C\c1ccco1,-15,100*
Cc1onc(-c2c(Cl)cccc2Cl)c1NC(=O)ON=Cc1ccc(N(C)C)cc1,4,.
Cc1cccc(-n2nc3c(c2NC(=O)c2cccc(F)c2)CSC3)c1C,-5,-2
O=C1C=CC2=C3c4cc(O)c(O)cc4CC3(O)COC2=C1O (stereo unspecified),50*,.
Cc1cccc(NC(c2ccccc2F)c2ccc3ccc(C)nc3c2O)n1 (stereo unspecified),-4,71*
CCCN1C(=O)Cc2cc(C(=O)N3CCN(c4ccccc4)CC3)ccc21,1,51*
COc1cc(/C=C(\C#N)c2[nH]nc(N)c2C#N)ccc1O,10,54*!
CC1(C)CC(=O)C2=C(C1)N=C1c3ccccc3C(=O)C1C2c1cccc(Cl)c1 (stereo unspecified),-2,64*
CCC(C)NC(=O)C1CCC(c2ccc(F)cc2)N(C(=O)c2ccccc2)C1 (stereo unspecified),1,-3
CC1=C(c2ccccc2)C(=O)NC1,-6,.
SMILES,Pf apPOL block,mHTT CaM bind
O=C(NCc1ccc(F)cc1)c1cnn2c3c(cnc12)CCCCCC3,-3,4
COc1ccc(CNC(=O)C2CC(=O)N(CCc3c[nH]c4ccc(F)cc34)C2)cc1 (stereo unspecified),-4,18
COc1cc(C2C(C#N)=C(N)N(c3ccccc3)C3=C2C(=O)CCC3)cc(OC)c1OC (stereo unspecified),-2,10
CC(=O)Nc1ccc(-c2noc(C3CCN(C(=O)Cc4ccc(F)cc4)CC3)n2)cc1,-1,4
O=[N+]([O-])c1ccc2c(N=Nc3ccc4ccccc4c3O)c(O)cc(S(=O)(=O)O)c2c1,.,100*
COc1ccc(NS(=O)(=O)c2ccc3[nH]c(=O)sc3c2)cc1,-1,-5
Cc1ccc(Nc2nc(-c3ccccc3)cs2)cc1C,-8,73*
CC(=O)Nc1cc(C(=O)NC2CCCC(C)C2C)ccc1S(=O)(=O)c1ccc(Cl)cc1 (stereo unspecified),71*,5
CCCCN1C(=O)CN(C2CCCCC2)C(=O)C1c1ccc(OC(C)C)c(OC)c1 (stereo unspecified),-6,45
COc1ccc(CN2CCc3nc(N4CCC(C)CC4)ncc3C2)c(OC)c1,3,74*
O=C(c1nn2c(c1Cl)NC(c1ccccc1)CC2C(F)(F)F)N1CCc2ccccc2C1 (stereo unspecified),-3,72*
Cc1cc2c(cc1C)NC(CC(=O)Nc1cccc(C(=O)O)c1)C(=O)N2 (stereo unspecified),10,6
O=C(c1ccccc1)N1CCC(CCNS(=O)(=O)c2ccc(Cl)cc2)CC1,5,55*
O=C(Cc1c(F)cccc1Cl)Nc1nnc(-c2ccsc2)o1,8,57*
Cc1ccc(-n2c(SCc3cccc([N+](=O)[O-])c3)nc3[nH]ncc3c2=O)cc1Cl,0,58*
C=C(C)Cn1c(=O)c2c(nc3oc(-c4ccccc4)cn32)n(C)c1=O,-11,-8
Cc1ccc(C)c(S(=O)(=O)NCCC2CCN(C(=O)c3ccccc3)CC2)c1,10,47
Oc1ccccc1-c1cc(-c2ccccc2F)[nH]n1,6,.
CCc1cc(-c2[nH]ncc2Oc2ccc(Cl)cc2)c(O)cc1O,0,100*
O=C(Cn1c(=O)n(C2CCCC2)c2ncccc21)NC1CCCC1,-5,-4
CC1(C)Nc2ccccc2-c2c1ssc2=S,.,40
COC(=O)c1[nH]c2c(c1C)C(=O)CC(C)(C)C2,.,3
CC(=O)C1=C(C)NC(SCC(=O)c2ccc(F)cc2)=C(C#N)C1c1cccc([N+](=O)[O-])c1 (stereo unspecified),0,38
c1nc(NCCN2CCOCC2)c2sc3nc(N4CCOCC4)c4c(c3c2n1)CCCC4,0,55*
CC(=O)NCCc1csc(C2CCN(C(=O)Cc3ccc(Cl)cc3)CC2)n1,-2,8
SMILES,Pf apPOL block,mHTT CaM bind
COc1cc(OC)c(OC)cc1CNc1ccc(Br)cc1C,-2,76*
O=c1ccc(-c2ccc(F)cc2)nn1CCc1nc(-c2ccc(F)cc2)no1,-5,70*
O=C(Nc1cccc(F)c1)OCCCN1CCC2(CCC(c3ccccc3)CC2)C1 (stereo unspecified),-3,50*
COc1ccc(OC)c(Nc2ncc3c(n2)CCN(Cc2cccc(OC)c2OC)C3)c1,-3,47
Cc1ccccc1C(=O)NC1CCc2[nH]c3ccc(Br)cc3c2C1 (stereo unspecified),0,100*
COc1cc(Cl)c(S(=O)(=O)n2nnc3ccccc32)cc1Cl,-12,-4
CNC(=S)NNC(=O)CSc1ccccc1,4,.
COc1ccc(-c2nc(C3CCCN(C(=O)COc4ccc(Cl)cc4C)C3)no2)cc1 (stereo unspecified),-1,11
O=C(c1cc(-c2ccco2)n(C2CCS(=O)(=O)C2)n1)N1CCN(c2ccccn2)CC1 (stereo unspecified),-5,-3
Oc1c(C(Nc2ccc(Cl)cc2)c2ccccn2)ccc2cccnc12 (stereo unspecified),-4,100*
O=C1NC2(CCN(C(=O)NCc3ccccc3)CC2)Nc2cc(Cl)ccc21,-4,-2
Cc1ccccc1NC(=O)CN1C(=O)C(c2ccc(F)cc2)=NC12CCCCC2,-1,50*
Cc1cc(S(=O)(=O)N2CCCC(c3nnc(C(F)(F)F)o3)C2)c(Cl)cc1Cl (stereo unspecified),-6,-13
Cc1cc(Cl)cc2c3c([nH]c12)CCC(NC(=O)C1CCCC1)C3 (stereo unspecified),-4,49
CCC(C(=O)Nc1ccccn1)c1ccccc1 (stereo unspecified),2,-4
Cc1ccc(N(C)C(=O)C2CCN(c3ncnc4c3nc3n4CCCCC3)CC2)cc1C,-1,56*
